Data taken from PubChem BioAssay (NCATS).
Records with an inconclusive call do not appear. The source made the active and inactive calls. The call rests on the fitted dose curve; in most records, active means well fitted inhibition curve with a large enough effect in the signal ratio, with a control signal flat (not every such curve was filed as active); inconclusive means small, poorly fitted or top-dose-only effect, or effect the other way, or a change in a side signal; inactive means no such curve, though single readings can be large or run the other way; the % refers to the signal ratio.

Molecular target: Retinoic acid receptor RXR-alpha (Homo sapiens) (UniProt P19793)
Sequence (P19793 whole entry, looked up): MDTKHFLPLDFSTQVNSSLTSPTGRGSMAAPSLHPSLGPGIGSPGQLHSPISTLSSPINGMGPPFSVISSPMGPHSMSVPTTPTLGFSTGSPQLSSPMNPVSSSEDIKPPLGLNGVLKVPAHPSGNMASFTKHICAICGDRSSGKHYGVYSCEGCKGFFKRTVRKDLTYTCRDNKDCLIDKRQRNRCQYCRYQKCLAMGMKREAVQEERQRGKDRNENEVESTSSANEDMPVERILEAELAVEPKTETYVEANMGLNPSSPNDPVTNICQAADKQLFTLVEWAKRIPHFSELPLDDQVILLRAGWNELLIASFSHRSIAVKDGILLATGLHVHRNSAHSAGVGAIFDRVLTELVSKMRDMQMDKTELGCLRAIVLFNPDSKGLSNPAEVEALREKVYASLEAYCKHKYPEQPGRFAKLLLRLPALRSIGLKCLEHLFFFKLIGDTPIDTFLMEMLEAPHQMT
Assay: qHTS assay for small molecule antagonists of retinoid X receptor alpha signaling (AID 588546)
Conditions: HEK293T RXRa-UAS-bla, beta-lactamase ratio, antagonist mode
Text: NIH Chemical Genomics Center [NCGC] U.S. Environmental Protection Agency [EPA] National Institutes of Environmental Health Sciences [NIEHS] National Toxicology Program [NTP] NCGC Assay Overview The Retinoid X receptor (RXR), a nuclear hormone receptor is expressed in liver, spleen, placenta, epidermis, central nervous system. These receptors are able to form homo and heterodimers with other nuclear receptors and due to this heterodimerizing ability, RXR functions as master regulators producing diverse physiological effects. Three subtypes of RXR exist; alpha, beta and gamma. Retinoid X receptor alpha (RXR-alpha) has potential roles in metabolic signaling pathways, skin alopecia, dermal cysts, cardiac development, insulin sensitization etc. Therefore screening environmental chemicals on RXR-alpha signaling can be used for the studies focused on such therapeutic applications.
NCGC Assay Protocol Summary Using a beta-lactamase reporter-gene under control of Retinoid X receptor--alpha (RXR-alpha) response element, a cell-based assay [GeneBLAzer (RXR-alpha -UAS-bla assay developed by Invitrogen] was used to measure RXR-alpha ligands signaling. GeneBLAzer RXR-alpha -UAS-bla HEK293T cells were used with assay medium containing 2% charcoal-stripped FBS. The assay was performed in clear bottom black Greiner 1536-well plates. Library compounds were measured for their ability to inhibit the reporter gene activity. Compounds were screened in a titration series in 1536-well format. The fluorescence intensity (405 nm excitation, 460/530 nm emission) was measured using an EnVision plate reader. Data was normalized relative to 9-cis-retinoic acid control (500 nM, 100%), and DMSO only wells (basal, 0%). Concentration-response titration points for each compound were fitted to the Hill equation yielding concentrations of half-maximal inhibition (IC50) and maximal response (efficacy) values. qHTS protocol for RXR-alpha beta-lactamase assay in antagonist mode [Step] [Parameter] [Value] [Description] 1. Reagent; 5 uL; 2500 cells/well 2. Incubation; 37 C for 4 hrs 3. Compounds; 23 nL; 0.59 nM to 92 uM 4. Controls (DMSO); 23 nL 5. Agonist (Stimulator); 1uL; 9-cis-retinoic acid at 500 nM and 100 nM final concentrations 6. Incubation; 37 C for 18 hrs 7. Detection reagent; 1 uL of CCF4-dye 8. Incubation; RT for 2 hrs 9. Detection; Fluorescence; Envision plate reader
On the % scale 0 is the no-effect control and ±100 the full control effect.

Row | Compound | max response | Potency
1 | C#CCOC(=O)[C@@H](C)Oc1ccc(Oc2ncc(Cl)cc2F)cc1 | -3.03% (inactive) | –
2 | CCSC(=O)N(CC(C)C)CC(C)C | -2.54% (inactive) | –
3 | COC(=O)c1ccc(C(=O)OC)cc1 | -16.3% (inactive) | –
4 | Cc1ccc(N)c(S(=O)(=O)O)c1 | -14.4% (inactive) | –
5 | c1ccc2cc3ccccc3cc2c1 | -8.21% (inactive) | –
6 | OC1CCC(C2CCCCC2)CC1 (stereo not given) | 6.85% (inactive) | –
7 | O=C=NC1CCC(CC2CCC(N=C=O)CC2)CC1 (stereo not given) | -13.6% (inactive) | –
8 | COC(OC)(C(=O)c1ccccc1)c1ccccc1 | -6.2% (inactive) | –
9 | CC(C)CCCCCCCCCCCCCCC(=O)O | -25.1% (inactive) | –
10 | CCCCCCCOC(=O)c1ccccc1C(=O)OCCCCCCC | 5.05% (inactive) | –
11 | C1=C/CC/C=C/CC/C=C/CC/1 | -14.4% (inactive) | –
12 | CCC/C(=N\OCC)C1=C(O)CC(O)(CC(C)S(=O)(=O)CC)CC1=O (stereo not given) | 3.08% (inactive) | –
13 | O=c1[nH]sc2ccccc12 | – | 20 µM (active)
14 | CCCC/C=C\CCCCCCCCCC=O | 6.53% (inactive) | –
15 | O=S(=O)(O)c1ccc(N=Nc2cc(S(=O)(=O)O)c3ccccc3c2O)c2ccccc12 | 4.36% (inactive) | –
16 | COC(=O)CCSCCC(=O)OC | -2.91% (inactive) | –
17 | Cc1ccc2c(c1)C(=O)OC2=O | -14.4% (inactive) | –
18 | CC(C)=CCC[C@@H](C)[C@H]1CC[C@@]2(C)C3=C(CC[C@]12C)[C@@]1(C)CC[C@H](O)C(C)(C)[C@@H]1CC3 | 8.2% (inactive) | –
19 | CC(C)(N=C=O)c1cccc(C(C)(C)N=C=O)c1 | -29.1% (inactive) | –
20 | COC(=O)c1ccccc1S(=O)(=O)NC(=O)Nc1nc(OC(F)F)cc(OC(F)F)n1 | -2.35% (inactive) | –

Row | Compound | max response | Potency
21 | CC(C)OC(=O)c1ccccc1C(=O)OC(C)C | -1.37% (inactive) | –
22 | O=C(O)c1ccc2c(c1)C(=O)OC2=O | -0.339% (inactive) | –
23 | CCCCCCCCCCCCCCCCCC#N | -4.3% (inactive) | –
24 | CC1(C)CC(OC(=O)CCCCCCCCC(=O)OC2CC(C)(C)NC(C)(C)C2)CC(C)(C)N1 | -19.6% (inactive) | –
25 | CCN(Cc1cccc(S(=O)(=O)O)c1)c1ccc(C(=C2C=CC(=[N+](CC)Cc3cccc(S(=O)(=O)[O-])c3)C=C2)c2ccccc2)cc1 | 8.46% (inactive) | –
26 | C=Cc1ccc(P(c2ccccc2)c2ccccc2)cc1 | 3.02% (inactive) | –
27 | CO[Si](OC)(OC)c1ccccc1 | -6.99% (inactive) | –
28 | Brc1ccc(Br)c(Br)c1 | -14.6% (inactive) | –
29 | O=C1CCCC/C=C/CCCCCCCCCO1 | 5.91% (inactive) | –
30 | OCCOCCOCCOCCOCCO | 0.858% (inactive) | –
31 | CC(C)=CCC/C(C)=C\CO | -2.37% (inactive) | –
32 | CC(C)O.CC(C)O.CC(C)O.CC(C)O.[Ti] | 1.54% (inactive) | –
33 | CCCCC(CC)COC(=O)CS (stereo not given) | 2.49% (inactive) | –
34 | CCCCCCCCCCCCO | 8.28% (inactive) | –
35 | CC(C)c1ccc2cc(C(C)C)ccc2c1 | -6.87% (inactive) | –
36 | COc1ccc(OC)c(OC)c1 | 2.37% (inactive) | –
37 | CCCCN(CCCC)CCCC | 2.35% (inactive) | –
38 | C=C(C)C(=O)OCCCCCCCCCCCC | 6.49% (inactive) | –
39 | COC(=O)C1CCC(C(=O)OC)CC1 (stereo not given) | -11.5% (inactive) | –
40 | CCCCCCCC/C=C\CCCCCCCC(=O)OC | -0.729% (inactive) | –
